Compounds with a hit are over-represented: about 2.2% of the library has one in this group of screens.
Efflux pump mplx: blocks antifungal efflux pumps in multiplex yeast assay; inhibition, % at 10 µM; actives 0.44% (n = 330,000); S. cerevisiae Candida pump triplex, Nile Red efflux;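 active = plate passing quality check with inhibition over a set limit, or well fluorescence over plate mean plus 4 SD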;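 also: Nile Red retained in pooled yeast measured as flow cytometry median fluorescence; 0% = buffer negative control and 100% = Enniatin B positive control; higher means more Nile Red kept so more efflux inhibition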
SKN-1 inh: inhibitors of C. elegans SKN-1. C. elegans VP596 Pgst-4::GFP/RFP ratio, acrylamide-induced, 24 h. actives 0.49% (n = 360,000). inhibition, % at 21.8 µM;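 active = interference check ratio from 0.5 to 1.5 plus GFP to RFP signal ratio inhibition reaching or exceeding a fixed threshold, cut at about 30% in these data, passing the limit was not always enough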
HGIII-sPLA2 inh: Inhibits HGIII-sPLA2 liposome hydrolysis, primary screen | Q9NZ20 | QFRET BODIPY PC-A2 liposome hydrolysis, fluorescence | inhibition, % at 12.2 µM | actives 0.56% (n = 370,000) | AID 743126;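 active = inhibition above mean plus 3 SD of compounds lying within the high and low control bounds, cut at about 19% in these data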;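 also: 0% = median of test compound wells and 100% = no enzyme DMSO wells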
Target sequence (Q9NZ20 whole entry, looked up): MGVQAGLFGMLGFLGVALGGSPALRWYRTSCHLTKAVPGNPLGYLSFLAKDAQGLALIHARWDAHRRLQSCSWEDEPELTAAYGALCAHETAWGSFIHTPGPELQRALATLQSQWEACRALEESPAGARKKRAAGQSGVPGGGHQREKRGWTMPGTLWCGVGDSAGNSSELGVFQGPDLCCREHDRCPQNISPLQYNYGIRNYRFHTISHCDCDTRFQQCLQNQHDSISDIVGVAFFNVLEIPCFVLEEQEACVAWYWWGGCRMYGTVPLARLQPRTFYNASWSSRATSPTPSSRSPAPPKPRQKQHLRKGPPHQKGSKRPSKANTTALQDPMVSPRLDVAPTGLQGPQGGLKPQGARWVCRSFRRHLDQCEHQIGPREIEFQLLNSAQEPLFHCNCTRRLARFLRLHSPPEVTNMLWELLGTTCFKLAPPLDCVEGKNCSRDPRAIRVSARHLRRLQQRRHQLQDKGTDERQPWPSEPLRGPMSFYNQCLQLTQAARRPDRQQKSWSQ
SUMO Mot1 rescue: blocks SUMOylation pathway, rescuing yeast Mot1-301 growth; S. cerevisiae Mot1-301 growth rescue, ATP luminescence, 38.5C; percent above DMSO median, 100 means doubled; growth rescue, % at 18.8 µM; actives 1% (n = 320,000); AID 2716;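 active = every valid replicate shows activation above 250% relative to neutral control wells; inactive = the rest, any valid replicate at or below 250%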;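 also: OY570 slx delta 5 strain wells were the positive control but not used for scaling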
sPLA2 confirm: human GIII-sPLA2 inhibition, confirmation; shares compounds with HGIII-sPLA2 inh; recombinant hGIII-sPLA2, BODIPY PC-A2 QFRET fluorescence; inhibition, % at 12.2 µM; actives 34% (n = 2,000);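 active = mean inhibition across triplicates above the hit cutoff set in the earlier primary screen, cut at about 19% in these data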;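 also: 0% = enzyme with DMSO and 100% = DMSO wells lacking enzyme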
535nm interf: counter-screen for HGIII-sPLA2 inhibitors: 535nm fluorescence interference | BODIPY FL product fluorescence interference, QFRET | inhibition, % at 12.2 µM | AID 743282 | shares compounds with HGIII-sPLA2 inh | actives 8.5% (n = 2,000);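 active = average inhibition above the solvent-only control mean plus 3 SD, cut at about 6% in these data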;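 also: 0% = DMSO with substrate plus product and 100% = DMSO with substrate alone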
BODIPY interf DR: counter-screen for HGIII-sPLA2 inhibitors: 535nm fluorescence interference, dose response; BODIPY FL product fluorescence interference, cell-free; shares compounds with HGIII-sPLA2 inh; 240 tested, under 10 active; IC50, µM;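 active = IC50 at or below 10 µM; inactive = IC50 above 10 µM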
An asterisk follows results filed as active; x = no result given.

SMILES	Efflux pump mplx	SKN-1 inh	HGIII-sPLA2 inh	SUMO Mot1 rescue	sPLA2 confirm	535nm interf	others
CC(C)C(=O)N1CCC1(C)C(=O)Nc1ccc(-n2cccc2)cc1 (configuration not stated)	x	15	-4	x	x	x
N#CCC[C@@H]1CC[C@]2(CCCN(C(=O)c3ccc4ccccc4n3)C2)O1	x	x	4	x	x	x
COc1cc(CNC2CCCC2)cc(Cl)c1OCc1ccccc1Cl	0	17	x	66	x	x
O=C(NCc1ccco1)c1sc2ccccc2c1Cl	0	25	-15	1	x	x
O=C(Nc1nccs1)c1ccc(COc2c(F)c(F)cc(F)c2F)o1	0	-14	14	1	x	x
COC(=O)c1cc(-c2cc(Cl)ccc2OC)c(=O)n2c1CCC2	x	x	-2	x	x	x
CS(=O)(=O)c1ccc(Cl)c(NC(=O)c2cccc(N3C(=O)CCC3=O)c2)c1	0	5	7	-6	x	x
Cc1onc(-c2ccccc2)c1C(=O)NC(=S)NNC(=O)c1cc(-c2ccc(F)cc2)n[nH]1	0	-6	29*	-14	41*	-16
Cc1ccccc1CN1CCCCC(NC(=O)c2cccc(C(F)(F)F)c2)C1=O (configuration not stated)	x	x	0	x	x	x
COC(=O)C1=C(C)N(C)C(=NCc2cc(OC)c(OC)c(OC)c2)NC1c1ccc(Cl)cc1 (configuration not stated)	x	x	-2	x	x	x
COc1ccc(CCN2CC(=O)N3CCc4ccc(N5CCOCC5)cc4C3CC2=O)cc1OC (configuration not stated)	x	x	16	x	x	x
COc1cccc(/C=N/NC(=O)CN(CCc2ccccc2)S(=O)(=O)c2ccc(NC(C)=O)cc2)c1	0	0	-16	8	x	x
COc1cc(C=NCC2OCCc3ccccc32)cc(OC)c1 (configuration not stated)	0	-1	20*	114	0	-4
O=C(c1ccccc1[N+](=O)[O-])N1N=C(c2ccccc2)CC1(O)C(F)(F)F (configuration not stated)	0	-26	-7	58	x	x
COCC(C)n1c(SCC(=O)NC(=O)Cc2ccccc2)nc2ccccc2c1=O (configuration not stated)	0	-3	-9	2	x	x
COc1cc(/C=C(\C#N)C(=O)NCCc2ccccc2)cc(OC)c1O	0	-4	1	-1	x	x
Cc1cc(SCC(=O)NN=C2CCN(C(C)C)CC2)c(C)cc1Br	0	-4	22*	9	4	-16
CN(C)c1ccc(C2CNC(c3ccc(Cl)c([N+](=O)[O-])c3)c3[nH]c4ccccc4c32)cc1 (configuration not stated)	0	-9	10	-8	x	x
CCOC(=O)C(NC(=O)Nc1ccc(Cl)cn1)(Oc1ccc(F)cc1)C(F)(F)F (configuration not stated)	0	4	25*	-1	-1	-8
COc1ccccc1NC(=S)NNC(=O)c1nn(C)cc1Cl	0	-4	31*	-19	38*	3	BODIPY interf DR=>122
COC(=O)c1cccc(NC(=O)CSc2nnc(-c3ccco3)o2)c1	0	7	5	8	x	x
CCNC(=S)NNC(=S)NCc1ccccc1	3	3	21*	-3	39*	-3	BODIPY interf DR=>122
O=C(NNC(=O)c1ccc2ccccc2c1O)c1ccccc1Cl	0	12	31*	9	37*	3	BODIPY interf DR=>122
COc1cc(OC)cc(C(=O)N2CCCc3ccccc32)c1	0	3	20*	17	-1	-16
CC(C)=CCCC1=CC[C@H]2[C@@H](C1)C(C(C)C)=CC(=O)[C@@]2(C)O	x	x	15	x	x	x
SMILES	Efflux pump mplx	SKN-1 inh	HGIII-sPLA2 inh	SUMO Mot1 rescue	sPLA2 confirm	535nm interf	others
COc1ccc(Cc2noc(-c3ccc([N+](=O)[O-])cc3)n2)cc1OC	0	-7	21*	801	1	-7
NC(CO)C12CC3CC(CC(C3)C1)C2 (configuration not stated)	0	-5	15	1	x	x
COC(=O)c1c(NC(=O)CSc2nc3ccccc3c(=O)n2Cc2ccco2)sc(C)c1C	0	-5	19*	-4	1	0
Cc1ccc(CN2CCN(/N=C/c3ccc(N(C)C)cc3)CC2)cc1	0	6	21*	-9	12	-4
COc1ccc(S(=O)(=O)N2CCc3ccccc32)cc1C(=O)Nc1ccc(C(N)=O)cc1	0	-4	-10	390	x	x
Cc1cc2ncn(N)c2cc1C	0	6	90*	-10	-1	-7
O=C1C(=O)N(Cc2ccc(-c3ccc(Cl)nc3)cc2)c2ccc(OC(F)(F)F)cc21	x	x	25*	x	32*	-2	BODIPY interf DR=>122
CCOC(=O)C1=C(C)NC(=O)NC1c1ccc(N(C)C)cc1 (configuration not stated)	x	-8	3	x	x	x
O=C(Nc1ccc(Nc2ccncc2)cc1)c1ccc(Nc2ccnc3ccc([N+](=O)[O-])cc23)cc1[N+](=O)[O-]	0	-1	-29	-13	x	x
CCCCC(=O)N[C@H]1CC[C@@]23CCCN2C(=O)CCC[C@H]3[C@H]1CCC	x	x	-2	x	x	x
C/C(=N\NC(=O)c1ccc(CN2CCc3ccccc3C2)cc1)c1ccccc1O	0	1	33*	-7	24*	-21
COC(=O)c1cnc(Nc2nc(C(N)Cc3ccc(Cl)cc3)cs2)nc1C(F)(F)F (configuration not stated)	x	19	27*	x	8	-5
CCC(=O)NC(c1ccc(Cl)cc1Cl)c1ccc2cccnc2c1O (configuration not stated)	0	13	33*	-4	25*	-6
O=[N+]([O-])c1ccc(N/N=C/c2cccc(O)c2O)c(S(=O)(=O)N2CCOCC2)c1	0	7	31*	13	39*	15*
Nc1[nH]c(C(=O)c2ccccc2)c(-c2cc(F)ccc2Br)c1C(=O)NCCc1c[nH]c2ccccc12	x	x	-46	x	x	x
COC(=O)c1cnn(-c2ccc(F)cc2F)c1/C=N/NC(=S)Nc1ccccc1	x	x	22*	x	20*	0
O=C(NNc1nc(-c2ccccc2)cs1)c1ccccc1	0	34	35*	-3	33*	7.3*
COCCCn1cc(CN2CC=CS2(=O)=O)nn1	x	x	21*	x	0	-6
CCCCCCCCN1C(=O)[C@@H](CC(=O)N2CCN(C(=O)c3ccco3)CC2)C[C@@]2(C(=O)OC)C1=C[C@H](C(C)(C)C)O[C@@H]2C	x	x	-10	x	x	x
Cc1ccccc1NC(=O)NNC(=O)c1ccc2ccccc2c1O	0	11	39*	296	28*	1	BODIPY interf DR=>122
COC(=O)c1ccc(NC(=S)NC(=O)c2cccnc2)cc1	0	26	21*	-14	13	-4
O=S(=O)(NNc1nccc(C(F)(F)F)n1)c1cccc(Cl)c1Cl	0	-7	58*	-1	84*	88*
COc1ccccc1/C=N\Nc1cn[nH]c(=O)c1Cl	0	2	12	x	x	x
COc1ccc(C(=O)Nc2ccc3c(c2)nc(CCNC(C)=O)n3C)cc1	0	-5	0	14	x	x
CN(CC(O)COc1ccc(OCC(O)CN(C)C2CCCCC2)cc1)C1CCCCC1 (configuration not stated)	0	-33	8	1	x	x
O=C(CC(=O)c1ccccc1)CC(O)(C=Cc1ccccc1)c1ccccc1 (configuration not stated)	x	14	-14	x	x	x
CNc1ccccc1C(=O)OCC(=O)N(CCOC)c1c(N)n(CC(C)C)c(=O)[nH]c1=O	0	8	20*	x	11	-8
Cc1cccc(/C=N/NC(=O)c2ccc3c(c2)OCCO3)c1O	0	-1	30*	-6	19*	3

Bioassay records as filed in PubChem.
